TNAP act DEA – human TNAP activation, intermediate phosphate acceptor. purified TNAP, CDP-star luminescence, 100 mM DEA, 30 min; active compounds read high; scale: 0 levamisole-inhibited, 1 vehicle-only enzyme. activation factor at 20 µM. P05186. 64,000 tested, under 10 active;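 active means activation factor of at least 2 at 20 µM, relative to controls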
Target sequence (P05186 whole entry, looked up): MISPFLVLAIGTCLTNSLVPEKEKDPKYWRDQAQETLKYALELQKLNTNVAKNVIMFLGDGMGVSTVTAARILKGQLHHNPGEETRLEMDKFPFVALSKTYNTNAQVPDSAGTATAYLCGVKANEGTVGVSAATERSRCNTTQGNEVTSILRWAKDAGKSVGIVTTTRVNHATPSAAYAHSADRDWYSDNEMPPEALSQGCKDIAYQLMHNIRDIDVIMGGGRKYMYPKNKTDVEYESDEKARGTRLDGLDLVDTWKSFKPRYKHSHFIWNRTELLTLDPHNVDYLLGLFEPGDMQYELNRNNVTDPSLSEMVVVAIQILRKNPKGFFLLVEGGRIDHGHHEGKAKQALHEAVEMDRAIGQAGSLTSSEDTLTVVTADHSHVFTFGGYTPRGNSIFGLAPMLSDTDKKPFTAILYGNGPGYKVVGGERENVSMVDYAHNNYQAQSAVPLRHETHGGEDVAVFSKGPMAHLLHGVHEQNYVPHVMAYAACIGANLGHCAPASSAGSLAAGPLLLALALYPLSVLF
Calb biofilm kill – kills Candida albicans biofilms. C. albicans biofilm + clotrimazole, Alamar Blue. inhibition, % at 6 µM. hit rate 0.14% among 85,000. AID 834;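 active means inhibition above 20%; inactive means inhibition below 20%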;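 further: preformed 24 hr biofilms exposed to compound for 48 hr; 0% = biofilm without compound and 100% = blank killed by clotrimazole plus chlorhexidine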
D1 mod – allosteric modulators of human D1 dopamine receptor; P21728; HEK293 D1, CRE-luciferase, dopamine EC30 potentiation; actives deviate in either direction; B-score at 10 µM; hit rate 5.9% among 58,000; AID 641;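 active means luminescence count or its row- and column-corrected plate score outside the 99.7% band of the plate's sample wells, on either side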
hDAT+cocaine – changed human dopamine transporter uptake under cocaine IC80 | Q01959 | LLC-PK1 hDAT cells, [14C]-dopamine uptake with cocaine IC80; actives deviate in either direction | B-score at 10 µM | hit rate 1.3% among 110,000 | AID 449768;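 active means Z score or B-score, a plate-position-corrected score, falls beyond the plate's 99.7% confidence bounds, in either direction; inactive means both scores lie inside the 99.7% bounds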;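 further: scored against the spread of the other compound wells on the same plate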
HePTP inhibitor – blocks human HePTP tyrosine phosphatase | inhibition, % at 20 µM | AID 521 | recombinant HePTP phosphatase activity, OD absorbance | hit rate 0.64% among 110,000 | P35236; in the data active means inhibition above about 50%;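 further: plate controls were vehicle for no effect and reference inhibitor for full effect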
PLAP activator – activators of human placental alkaline phosphatase | hit rate 1.2% among 96,000 | activation fold at 20 µM | purified PLAP enzyme, luminescent substrate read-out; active compounds read high | P05187 | AID 696; in the data active means activation fold above about 2
The depositor's hits bear a star; nt = no result given. This excerpt belongs to a sample that is enriched for hits.

SMILES	TNAP act DEA	Calb biofilm kill	D1 mod	hDAT+cocaine	HePTP inhibitor	PLAP activator
CN(CC1CCCO1)S(=O)(=O)c1ccc(C(=O)Nc2nc3cc4c(cc3s2)OCO4)cc1 (stereo not drawn)	0.9	8	-4.4*	nt	5	nt
Cc1ccc(N=Cc2ccccc2OCc2ccccc2)c(O)c1	nt	nt	nt	nt	-2	nt
CCCCC(=O)Nc1nn(CCC)c2nc3ccccc3cc12	1	3	1.9	0.025	1	1
O=S(=O)(/N=C(/Nc1cc(N2CCOCC2)ncn1)c1ccc(F)cc1)c1ccccc1	1	5	1.2	-0.18	-8	2.1*
CC(=O)Nc1ccc(S(=O)(=O)c2ccc(N)cc2)cc1N	1	2	0.2	-0.21	-7	1.1
CN(C)c1ccc(Nc2nc(-c3cccnc3)cs2)cc1	0.8	7	-2.8*	-0.27	8	1.1
O=S(=O)(c1ccccc1)c1nc(-c2cccs2)oc1NCCCn1ccnc1	1.1	3	1.3	2.5*	8	1.2
N=c1n(CCN2CCCC2)c2ccccc2n1CC(O)c1ccco1 (stereo not drawn)	0.9	-1	-1.1	-1.4	10	1.2
COc1ccc(-c2cc(C(=O)N/N=C/c3c(C)[nH]c4ccccc34)[nH]n2)cc1	nt	nt	nt	nt	-10	nt
CCSc1ccccc1C(=O)NCc1ccc(S(N)(=O)=O)cc1	0.8	-2	-3*	-0.19	4	0.8
O=C(c1ccc(Br)s1)N1CCN(Cc2ccc3c(c2)OCO3)CC1	0.9	5	-1.4	2.1*	3	1.1
COCC(O)CS(=O)(=O)Cc1ccc(Cl)cc1 (stereo not drawn)	nt	nt	nt	nt	2	nt
O=C(CSc1ncn[nH]1)Nc1nc(-c2ccccc2)cs1	nt	-1	nt	0.02	nt	2.8*
O=C(NCc1ccccc1)C1CC(=O)N(c2ccc(Br)cc2)C1 (stereo not drawn)	nt	nt	nt	nt	1	nt
COc1ccccc1-n1c(N)c(C(=O)NCC2CCCO2)c2nc3ccccc3nc21 (stereo not drawn)	1	8	nt	4.2*	5	nt
C=CCOC(=O)C1=C(C)NC(=O)NC1c1ccc(OC(=O)c2ccco2)c(OC)c1 (stereo not drawn)	0.9	6	-5.4*	1.3	4	0.9
Cc1cc(C)cc(NC(=O)c2cc(-c3cccs3)nc3ccccc23)c1	nt	nt	nt	nt	-15	nt
Nc1nncn1C(=O)c1c(Cl)cccc1Cl	0.9	6	-0.14	-0.86	8	0.8
CC(C)Sc1nc(N2CCOCC2)c2c(c1C#N)CC(C)(C)N(C)C2	nt	-3	nt	0.046	nt	2*
O=C(N/N=C/C=N/NC(=O)c1ccccc1Cl)c1ccccc1Cl	nt	nt	nt	nt	1	nt
Cc1ccccc1-c1nc(CN2CCC(C(=O)NCCCN3CC(C)CC(C)C3)CC2)c(C)o1 (stereo not drawn)	1.1	0	-1.1	-0.57	4	2*
CCn1c2ccccc2c2nnc(SCC(=O)NC(C(=O)OC)C(C)C)nc21 (stereo not drawn)	0.9	1	3.7*	nt	4	nt
CCOc1ccc(OCc2cccc(C(=O)N3CCCC3)c2)cc1	0.9	-5	-3.9*	1.9	2	1.2
CN(C)C=Nc1ncnc2c(C#N)c3n(c12)CCCCC3	nt	nt	nt	nt	7	nt
COc1cccc(N(C=O)C(=O)C2C3C=CC(C3=C3CCCC3)C2C)c1 (stereo not drawn)	nt	nt	nt	nt	-2	nt
SMILES	TNAP act DEA	Calb biofilm kill	D1 mod	hDAT+cocaine	HePTP inhibitor	PLAP activator
Cn1c(SCC(N)=O)nnc1C1CCN(C(=O)NC2CCCCC2)CC1	0.9	6	0.06	-0.52	-8	0.9
c1ccc(Cn2c(CNc3nc4ccccc4n3CCN3CCOCC3)nc3ccccc32)cc1	1.3	7	0.9	0.93	7	2.8*
CC(=O)Nc1ccc(S(=O)(=O)c2ccc(N)cc2)cc1	0.9	2	0.22	2*	6	1
COCCNCCOc1cccc(Cl)c1Cl	nt	nt	nt	nt	5	nt
COc1cccc(NC(=O)CCSc2nnc3scc(-c4ccccc4)n23)c1	0.9	11	4.4*	nt	13	nt
Cc1ccc(OCCc2c(C)n[nH]c2C)c(Cl)c1	nt	nt	nt	nt	105*	nt
O=C(Nc1ccc(Cl)c(Cl)c1)N1CCc2ccccc21	nt	nt	nt	nt	1	nt
COc1ccccc1-c1cc(C(=O)NC(C)C)no1	0.9	5	-3.2*	0.0071	10	1
CCOC(=O)CSc1nnc(Cc2ccccc2)n1-c1ccc(C)cc1	nt	4	nt	0.13	nt	nt
O=[N+]([O-])c1ccc(Sc2nc3ccccc3s2)c(C(F)(F)F)c1	nt	nt	nt	nt	1	nt
CCOc1ccc(C(=O)N2CCCC2)cc1	nt	5	nt	5.9*	nt	nt
COC(=O)c1c(-c2ccccc2)csc1NC(=O)CCCC(=O)O	nt	nt	nt	nt	14	nt
CCOC(=O)c1c(NC(=O)c2ccco2)sc(C(=O)Nc2ccc(OC)cc2OC)c1C	nt	nt	nt	nt	-10	nt
O=C(Cn1c(C(=O)N2CCN(C3CCCC3)CC2)cc2sccc21)c1ccccc1	0.9	2	-1.8	2.5*	4	1.2
CCn1c(SCC(=O)O)nc2sc3c(c2c1=O)CCC3	0.9	6	0.87	0.25	nt	0.9
CCN1CCN(Cc2nc3c(c(=O)n(C)c(=O)n3C)n2CCc2ccccc2)CC1	1	3	0.49	-3*	8	nt
O=C1OC(c2ccccc2)=N/C1=C/c1c(F)c(F)c(F)c(F)c1F	nt	nt	nt	nt	11	nt
CCN(CC)CCN1C(=O)C(=O)/C(=C(/O)c2cnn(-c3ccccc3)c2C)C1c1ccc(C)o1 (stereo not drawn)	nt	10	nt	-0.77	nt	1.6
CCOC(=O)c1c(NC(=O)CSc2ncn[nH]2)sc(C)c1C	1	4	1.3	-0.0039	2	2*
COc1ccc(O)c(C(=O)CC(=O)c2ccc(C)cc2)c1	nt	nt	nt	nt	-1	nt
COc1cccc(-c2nc3sc(C)c(C)c3c(=O)[nH]2)c1O	nt	nt	nt	nt	-1	nt
O=C(Cc1cccs1)N1CCN(c2ccccn2)CC1	0.9	7	-4.5*	0.32	4	0.8
CCOC(=O)c1[nH]c2ccccc2c1NC(=O)CC	0.9	0	-0.051	nt	0	0.9
C=CCN1C=C2C(=O)C(C)(OC(=O)CC)C(=O)C=C2C=C1CCCC (stereo not drawn)	nt	nt	nt	-2.8*	nt	nt
O=C(COc1ccccc1CNCc1ccccc1)Nc1ccccc1	nt	5	nt	0.38	nt	2.6*
O=C(CSc1nc(-c2ccccc2)c(-c2ccccc2)[nH]1)NCCN1C(=O)CSC1=O	nt	10	nt	0.22	nt	1.5
COc1cc(C(CCN2CCOCC2)c2c(OC)cc(OC)c3c(C)cc(=O)oc23)cc(OC)c1OC (stereo not drawn)	nt	nt	nt	2.8*	nt	nt
O=C(NCCCNC(=O)C(F)(F)C(F)F)C(F)(F)C(F)F	0.9	-6	-0.49	-0.18	10	1
